A short description of test [1]: qHTS assay to identify small molecule antagonists of the sonic hedgehog signaling (Shh) pathway (AID 1259369; calls by dose curve; further: nearly all actives have a fitted effect of over 45% in size; further: potency means the concentration at half of the fitted maximal effect). In outline: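 Conditioned medium drives Shh signalling in 3T3Gli1-Luc cells; compounds in DMSO co-applied, 24hr at 37 C, then luciferase luminescence.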
For orientation: qHTS replaces the single test concentration by a dilution series.

Test [2] concerns the target Estrogen receptor beta (Homo sapiens) (UniProt Q92731). The experiment in a line: qHTS assay to identify small molecule agonists of the estrogen receptor beta (ER-beta) signaling pathway (AID 1259377; active means well fitted activation curve with a large enough effect in the signal ratio in the repeat runs, not every such curve was filed as active; the % refers to the signal ratio). In outline:
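qHTS in ER-beta-UAS-bla HEK293T cells: 6 hr settling, then 16 hr compound at 37C, then LiveBLAzer substrate 2 h at RT before fluorescence reading.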

Test [3] shares this target. The test is described as follows: qHTS assay to identify small molecule antagonists of the estrogen receptor beta (ER-beta) signaling pathway (AID 1259378; active means well fitted inhibition curve with a large enough effect in the signal ratio in the repeat runs, not every such curve was filed as active; the % refers to the signal ratio; further: potency means the concentration at half of the fitted maximal effect). In outline: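 ER-beta-UAS-bla HEK293T (GripTite) cells in 2% charcoal-stripped FBS medium were preincubated 6 hr at 37C, dosed with compound, then stimulated with 1 nM E2 (final) for 16 hr; beta-lactamase reporter read by B/G FRET fluorescence after 2 hr substrate loading.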

A short description of test [4]: qHTS assay to identify small molecule agonists of the androgen receptor (AR) signaling pathway in the presence of an antagonist - cell viability counter screen (AID 1259379). Further: nearly all actives have a fitted effect of over 25% in size. Further: potency means the concentration at half of the fitted maximal effect. In short, it runs like this:
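A CellTiter-Fluor read-out measured viability of MDA-kb2 reporter cells (MMTV promoter with AR and GR response elements). Treatment: nilutamide 3.0uM final with compounds at 15 concentrations, 16 hr, 37C, 0% CO2.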

The nature of test [5]: qHTS assay to identify small molecule agonists of the estrogen receptor beta (ER-beta) signaling pathway - cell viability counter screen (AID 1259380). Further: nearly all actives have a fitted effect of over 30% in size. Further: potency means the concentration at half of the fitted maximal effect. In short, it runs like this: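 Cells used were ER-beta-UAS-bla HEK293T in medium with 2% charcoal-stripped FBS. They were treated for 16 hr at 37C. Viability came from CellTiter-Glo luminescence.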
Test [6] in a line: qHTS assay to identify small molecule antagonists of the estrogen receptor beta (ER-beta) signaling pathway - cell viability counter screen (AID 1259382). Further: nearly all actives have a fitted effect of over 55% in size. Further: potency means the concentration at half of the fitted maximal effect. In outline: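 Agonist-stimulated (1nM E2) ER-beta-UAS-bla HEK293T cells are incubated with library compounds for 16 hr at 37C. Cell viability is then assessed in the reporter-assay wells by adding CellTiter-Glo and reading luminescence after 30 min.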

A short description of test [7]: qHTS assay to identify small molecule agonists or antagonists of the thyroid stimulating hormone receptor (TSHR) signaling pathway - wild type cell line counter screen (AID 1259384; calls by dose curve). In short, it runs like this:
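Wild-type HEK293 cells were plated 18 h at 37 C/5% CO2, pin-dosed with compound plus Ro20-1724 medium, held 30 min at room temperature, then given cAMP-d2 and anti-cAMP-cryptate; fluorescence was read after 1 h. Fifteen concentrations, triplicate.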

A short description of test [8]: qHTS assay to identify small molecule agonists of the estrogen receptor alpha (ER-alpha) signaling pathway in the presence of an antagonist - cell viability counter screen (AID 1259386).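 Further: cells exposed to compounds for 22 h at 37 °C before the viability read; nearly all actives have a fitted effect of over 30% in size.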 Further: potency means the concentration at half of the fitted maximal effect. In outline: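 ICI-182,780 at 10.0nM final accompanies the compound titration (15 concentrations, 22hr, 37C) on VM7Luc4E2 cells. The CellTiter-Fluor fluorescence readout runs in the same wells as the luciferase assay.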

Test [9] can be described thus: qHTS assay to identify small molecule agonists of the progesterone receptor (PR) signaling pathway - cell viability counter screen (AID 1346799; calls by dose curve; further: nearly all actives have a fitted effect of over 45% in size; further: potency means the concentration at half of the fitted maximal effect). In short, it runs like this: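 In parallel with the beta-lactamase readout, cytotoxicity toward PR-UAS-bla HEK293T cells was measured by CellTiter-Glo luminescence following 16 hr compound incubation in 2% charcoal-stripped FBS medium.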

Test [10] can be described thus: qHTS assay to identify small molecule agonists of the TGF-beta/Smad signaling pathway - cell viability counter screen (AID 1346829). Further: top concentration of the series differs between compounds; nearly all actives have a fitted effect of over 45% in size. In short, it runs like this:
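In parallel with the Smad reporter read, viability of HEK 293T cells stably carrying SBE-bla is quantified by ATP luminescence following 5 hr compound treatment.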

Test [11] in a line: qHTS assay to identify small molecule agonists of the TGF-beta/Smad signaling pathway (AID 1346859; active means well fitted activation curve with a large enough effect in the signal ratio in the repeat runs, not every such curve was filed as active; the % refers to the signal ratio; further: series mostly up to about 77 µM). In outline:
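After overnight seeding, SBE-bla HEK 293T cells are dosed with compounds in DMSO and kept 5 hr at 37 C, 5% CO2. LiveBLAzer-type FRET substrate is then applied for 2 hr at room temperature.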

Test [12] concerns the target Thyrotropin-releasing hormone receptor (Homo sapiens) (UniProt P34981). The test is described as follows: qHTS assay to identify small molecule antagonists of the thyrotropin-releasing hormone receptor (TRHR) signaling pathway (AID 1346877; active means well fitted inhibition curve with a large enough effect in the repeat runs, not every such curve was filed as active; further: series mostly up to about 51 µM). In outline: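 Screening used HEK293 cells engineered with TRHR, with a brief 5 min room-temperature compound exposure preceding addition of TRH to 1 nM. The read-out was kinetic calcium-dye fluorescence, concentration-response from 15 doses in triplicate.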

The target is the same in test [13]. The experiment in a line: qHTS assay to identify small molecule agonists of the thyrotropin-releasing hormone receptor (TRHR) signaling pathway (AID 1346891; calls by dose curve;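 further: HEK293 cells expressing TRHR with calcium dye readout; series mostly up to about 58 µM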). In short, it runs like this: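 Compounds were tested as agonists at 15 concentrations, in triplicate, on TRHR-Hek293 cells; calcium-sensitive dye fluorescence was recorded for 3 min following addition.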

Test [14] addresses Progesterone receptor (Homo sapiens) (UniProt P06401). The test is described as follows: qHTS assay to identify small molecule agonists of the progesterone receptor (PR) signaling pathway (AID 1346784; calls by dose curve; further: nearly all actives have a fitted effect of over 30% in size). In short, it runs like this: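 Fluorescence from LiveBLAzer B/G FRET substrate cleavage (2 hr, RT) reported PR activation in PR-UAS-bla HEK 293T cells treated 16 hr at 37C/5% CO2 with compounds; medium contained 2% charcoal-stripped FBS.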

Test [15] can be described thus: qHTS assay to identify small molecule antagonists of the progesterone receptor (PR) signaling pathway - cell viability counter screen (AID 1346798). Further: series mostly up to about 92 µM; nearly all actives have a fitted effect of over 50% in size. In short, it runs like this:
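CellTiter-Glo luminescence; PR-UAS-bla HEK293T, 3,000 cells/well; compound + R5020, 16 hr, 37C/5% CO2; 30 min RT before read.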

Test [16] can be described thus: qHTS assay to identify small molecule antagonists of the TGF-beta/Smad signaling pathway - cell viability counter screen (AID 1346824). Further: nearly all actives have a fitted effect of over 50% in size. In outline:
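SBE-bla HEK 293T cells were plated overnight at 37 C, then given compounds in DMSO plus TGF-beta1 (added as 0.25 ng/mL solution) for 5 hr. After the bla read, CellTiter-Glo was added to the same wells and luminescence read after 30 min at room temperature.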

Test [17] concerns the target Progesterone receptor (Homo sapiens) (UniProt P06401). The test is described as follows: qHTS assay to identify small molecule antagonists of the progesterone receptor (PR) signaling pathway (AID 1346795; active means well fitted inhibition curve with a large enough effect in the signal ratio in the repeat runs, not every such curve was filed as active; the % refers to the signal ratio; further: potency means the concentration at half of the fitted maximal effect). In short, it runs like this: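 Fluorescence intensity measured 2 hr after adding beta-lactamase FRET substrate to PR-UAS-bla HEK293T cells that had been co-treated 16 hr with compound and 1 nM R5020 (final concentration) in 2% charcoal-stripped FBS.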

The target in test [18] is Thyrotropin receptor (Homo sapiens) (UniProt P16473). The test is described as follows: qHTS assay to identify small molecule antagonists of the thyroid stimulating hormone receptor (TSHR) signaling pathway (AID 1259385; calls by dose curve; further: nearly all actives have a fitted effect of over 20% in size). In short, it runs like this:
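TSHR-HEK293 cells were plated and held 18 h at 37C/5% CO2, then given compound plus Ro20-1724 and stimulated with TSH at 1.5 ng/mL final. After 30 min at room temperature, cAMP was detected with cAMP-d2/anti-cAMP-cryptate (1 h) by fluorescence.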

Here are results for eight compounds from PubChem BioAssay (Tox21).

“And” between values parts separate entries of the source, which are not always exact repeats. Equal entries are not always repeated. Records with an inconclusive call do not appear. The source holds several records for some structures; these can differ, active in one and inactive in another. The source made the active and inactive calls. Unless noted, the call rests on the fitted dose curve; in most records, active means well fitted curve in the direction sought with a large enough effect in the repeat runs; inconclusive means weak or mixed curves; inactive means no such curve, though single readings can be large; an effect the other way counts as inactive or inconclusive.

Chain of Estrogen receptor beta (Homo sapiens) (Q92731 whole entry, looked up): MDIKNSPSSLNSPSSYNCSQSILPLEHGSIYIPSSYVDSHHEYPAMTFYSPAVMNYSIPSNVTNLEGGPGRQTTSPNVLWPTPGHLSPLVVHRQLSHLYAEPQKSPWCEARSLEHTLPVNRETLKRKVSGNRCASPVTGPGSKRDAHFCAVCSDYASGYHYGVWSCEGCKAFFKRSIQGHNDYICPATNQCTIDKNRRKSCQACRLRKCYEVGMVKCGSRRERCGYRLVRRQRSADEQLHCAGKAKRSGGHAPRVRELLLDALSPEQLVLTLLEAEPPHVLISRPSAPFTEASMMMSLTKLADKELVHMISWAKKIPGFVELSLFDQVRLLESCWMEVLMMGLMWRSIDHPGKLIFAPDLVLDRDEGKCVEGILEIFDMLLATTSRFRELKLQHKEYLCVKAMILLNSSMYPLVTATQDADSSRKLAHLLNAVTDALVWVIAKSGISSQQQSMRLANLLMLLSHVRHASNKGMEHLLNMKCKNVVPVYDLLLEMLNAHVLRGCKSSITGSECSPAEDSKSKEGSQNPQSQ
Chain of Progesterone receptor (Homo sapiens) (P06401 whole entry, looked up): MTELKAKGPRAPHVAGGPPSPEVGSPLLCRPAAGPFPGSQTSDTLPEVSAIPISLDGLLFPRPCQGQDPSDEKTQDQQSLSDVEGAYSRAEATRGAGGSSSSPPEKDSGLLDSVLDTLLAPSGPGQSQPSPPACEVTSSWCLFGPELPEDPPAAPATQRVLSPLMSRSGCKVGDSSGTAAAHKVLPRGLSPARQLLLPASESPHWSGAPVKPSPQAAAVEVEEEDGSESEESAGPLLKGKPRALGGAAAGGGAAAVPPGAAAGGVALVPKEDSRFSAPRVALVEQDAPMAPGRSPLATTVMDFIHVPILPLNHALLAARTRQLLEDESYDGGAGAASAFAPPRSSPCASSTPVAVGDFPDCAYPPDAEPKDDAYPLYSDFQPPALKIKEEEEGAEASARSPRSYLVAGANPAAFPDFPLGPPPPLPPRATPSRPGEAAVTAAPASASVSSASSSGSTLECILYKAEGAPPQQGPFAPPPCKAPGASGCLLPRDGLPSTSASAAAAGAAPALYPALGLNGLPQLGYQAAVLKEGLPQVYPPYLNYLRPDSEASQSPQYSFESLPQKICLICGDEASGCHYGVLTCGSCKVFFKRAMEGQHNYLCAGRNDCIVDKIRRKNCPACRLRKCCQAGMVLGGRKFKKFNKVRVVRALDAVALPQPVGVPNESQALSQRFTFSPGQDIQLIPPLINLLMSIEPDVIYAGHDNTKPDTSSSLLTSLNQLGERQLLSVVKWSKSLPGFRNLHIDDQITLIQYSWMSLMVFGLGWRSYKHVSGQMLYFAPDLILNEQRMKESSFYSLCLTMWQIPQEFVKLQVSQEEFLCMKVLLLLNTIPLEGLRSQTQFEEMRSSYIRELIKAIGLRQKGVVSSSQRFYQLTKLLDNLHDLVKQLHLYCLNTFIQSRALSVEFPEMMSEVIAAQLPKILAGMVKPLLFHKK
Chain of Thyrotropin-releasing hormone receptor (Homo sapiens) (P34981 whole entry, looked up): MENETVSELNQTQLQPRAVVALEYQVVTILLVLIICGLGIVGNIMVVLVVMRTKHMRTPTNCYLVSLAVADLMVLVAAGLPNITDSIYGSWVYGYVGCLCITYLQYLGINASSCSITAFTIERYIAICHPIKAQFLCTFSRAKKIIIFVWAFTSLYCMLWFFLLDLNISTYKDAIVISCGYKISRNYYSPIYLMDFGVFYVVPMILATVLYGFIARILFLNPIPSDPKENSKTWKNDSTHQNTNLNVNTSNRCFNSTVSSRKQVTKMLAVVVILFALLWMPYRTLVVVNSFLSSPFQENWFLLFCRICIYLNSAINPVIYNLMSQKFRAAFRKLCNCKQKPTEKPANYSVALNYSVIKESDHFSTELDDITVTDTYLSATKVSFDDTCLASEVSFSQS
Chain of Thyrotropin receptor (Homo sapiens) (P16473 whole entry, looked up): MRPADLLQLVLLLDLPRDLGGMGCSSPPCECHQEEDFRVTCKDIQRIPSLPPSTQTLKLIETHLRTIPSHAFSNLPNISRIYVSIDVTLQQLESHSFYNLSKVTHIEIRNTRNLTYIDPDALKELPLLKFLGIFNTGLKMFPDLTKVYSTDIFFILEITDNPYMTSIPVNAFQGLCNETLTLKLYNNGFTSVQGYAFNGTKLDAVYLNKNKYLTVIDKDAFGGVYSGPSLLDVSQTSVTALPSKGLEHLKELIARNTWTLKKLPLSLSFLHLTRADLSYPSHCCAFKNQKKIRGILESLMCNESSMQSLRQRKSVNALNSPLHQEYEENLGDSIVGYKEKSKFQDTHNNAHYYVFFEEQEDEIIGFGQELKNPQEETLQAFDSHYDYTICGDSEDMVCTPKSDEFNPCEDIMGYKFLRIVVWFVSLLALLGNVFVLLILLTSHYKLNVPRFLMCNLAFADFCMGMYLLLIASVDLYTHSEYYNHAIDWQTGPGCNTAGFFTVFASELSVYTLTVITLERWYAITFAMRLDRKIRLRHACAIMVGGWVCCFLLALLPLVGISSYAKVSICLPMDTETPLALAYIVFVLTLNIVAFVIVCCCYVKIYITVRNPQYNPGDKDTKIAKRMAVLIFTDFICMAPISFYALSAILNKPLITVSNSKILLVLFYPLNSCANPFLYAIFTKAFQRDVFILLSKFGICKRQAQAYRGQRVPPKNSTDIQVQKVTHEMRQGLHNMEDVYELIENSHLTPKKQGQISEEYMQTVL

`COC(=O)c1ccc(C(=O)OC)cc1`: the Potency was 982 nM (active) and inactive in [1]; 6.19 µM (active) and inactive in test [5]; 19.6 µM (active) and inactive in test [6]; 17.5 µM (active) and inactive in test [9]. Further, the Potency result in test [2], in test [3], in [4], in test [8], in test [10] and in [13] was “inactive” throughout. The compound was called inactive in test [7], in test [11] and in test [12].

Consider `CCCCCCCCC`, for which the Potency entry in [1], in test [2], in [3], in [4], in [5] and in test [6] was “inactive” in each case. The Potency entry in test [8], in test [14], in [15], in test [9], in test [16] and in [10] was “inactive” throughout. For the same compound, in test [13], the Potency entry is “inactive”. Also, the outcome in [7], in test [11] and in [12] was inactive.

For `CCCCC(CC)COC(=O)CCCCCCCC(=O)OCC(CC)CCCC` (stereo not drawn), the Potency was 15.4 µM (active) and inactive in [1]; 12.2 µM (active) and inactive in test [3]; 8.63 µM (active) and inactive in test [4]; 15.4 µM (active) in [5]; 30.6 µM (active) and inactive in test [6]; 8.63 µM (active) and inactive in test [17]. In test [9], the Potency is 54.5 µM (active) and inactive. Besides, the Potency entry in test [2], in test [8], in test [14], in [16], in [10] and in [13] was “inactive” in each case. The compound was called inactive in test [7], in test [11] and in test [12].

Turning to `CCCCNC(N)=O`, the Potency result in [1], in test [2], in test [3], in test [4], in test [5] and in test [6] was “inactive” each time. Further, the Potency result in [8], in [14], in test [17], in [15], in test [9] and in test [16] was “inactive” in each case. The Potency result in test [10] and in [13] was “inactive” in each case. In addition, the compound was classed as inactive in [11] and in test [12].

As for `CCCCCCCCCCCCOCC1CO1` (stereo not drawn), the Potency result in test [1], in test [2], in test [3], in test [4], in test [5] and in test [6] was “inactive” each time. In addition, the Potency entry in test [8], in test [14], in [15], in test [9], in test [16] and in test [10] was “inactive” in each case. For the same compound, in test [13], the Potency result was “inactive”. In addition, the result in [7], in test [18], in test [11] and in test [12] was inactive.

Turning to `O=S(=O)(O)c1cc(S(=O)(=O)O)c2c(N=Nc3ccccc3)c(O)ccc2c1`, the Potency result in test [1], in test [2], in test [3], in [5], in test [6] and in test [14] was “inactive” throughout. The Potency result in test [15], in test [9], in [16], in [10] and in [13] was “inactive” throughout. In addition, the Potency in test [4] was 30.8 µM (active) and 54.5 µM (active); in [8], 61.4 µM (active) and 27.3 µM (active). Also, the result in test [7], in [18], in test [11] and in [12] was inactive.

As to `O=[N+]([O-])C(CO)(CO)CO`, the Potency in test [1] is 151 nM (active). The Potency result in test [2], in test [3], in test [4], in test [5], in test [6] and in test [8] was “inactive” in each case. The Potency entry in test [14], in test [17], in test [15], in test [9], in [16] and in test [10] was “inactive” each time. Further, the Potency entry in test [13] was “inactive”. Also, the compound was called inactive in test [7], in [18], in [11] and in test [12].

In the case of `Cc1ccc(C(=O)O)o1`, the Potency result in test [1], in test [2], in test [3], in test [4], in test [5] and in test [6] was “inactive” in each case. The Potency entry in [8], in test [14], in test [17], in [15], in [9] and in test [10] was “inactive” throughout. Further, the compound was classed as inactive in test [7], in test [18] and in [11].
